Source: PubChem BioAssay (several laboratories)
Hits are enriched below; roughly 7.9% of the tested compounds scored in any of these assays.
M1 antagonist: antagonists of rat M1 muscarinic receptor | AID 628, 2007 | Muscarinic acetylcholine receptor M1 (Rattus norvegicus), P08482 | B-score at 10 µM | 3.4% of 64,000 active | CHO-M1 cells, Fluo-4 calcium, ACh EC80 antagonist mode; active compounds read low;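 active = calcium fluorescence response, raw or row-and-column corrected B-score, differing from the plate sample mean either way at a set confidence level, mostly lower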
PLAP act: PLAP enzyme activators, biochemical, luminescence, HTS; Alkaline phosphatase, placental type (Homo sapiens), P05187; purified PLAP enzyme, luminescent substrate read-out; active compounds read high; activation fold at 20 µM; 1.2% of 96,000 active; in the data active = activation fold above about 2
HER2 expr 66K: inhibitors of Her2 protein expression, primary screen, SKBR-3 cells, AlphaScreen, 66K library | Receptor tyrosine-protein kinase erbB-2 (Homo sapiens), P04626 | 0.69% of 65,000 active | AID 645, 2007 | HER2 level % of control, % at 10 µM | SKBR-3 HER2 protein level, 18-24 h; active compounds read low;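 active = HER2 level under 5% of the carrier-only control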;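 note: 100% = DMSO carrier and 0% = 500 nM PU-H71 HSP90 inhibitor; lower value means stronger loss of Her2 protein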
Cav32 inh: Cav3.2 calcium influx blockers – cell-based, Fluo-4 calcium fluorescence, FDSS, MLSMR library, primary screen. 4% of 100,000 active. B-score at 10 µM. Voltage-dependent T-type calcium channel subunit alpha-1H (Homo sapiens), O95180. Cav3.2-expressing cells; active compounds read low. AID 449739, 2010;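 active = single-dose well whose peak fluorescence ratio is a statistical outlier from its plate by either plate-standardised score or position-corrected B-score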
M1 ag: M1 muscarinic receptor agonists, primary screen, CHO-M1 cells, Fluo-4 calcium, agonist mode. B-score at 10 µM. AID 626, 2007. 3% of 64,000 active. Fluo-4 calcium fluorescence; active compounds read high. Muscarinic acetylcholine receptor M1;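 active = fluorescence rise, raw or as B-score row- and column-corrected plate score, outside the 99.7% band of its plate's samples, either direction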
* marks the source's active call; other numbers are inactive results; / = no result shown.

SMILES	M1 antagonist	PLAP act	HER2 expr 66K	Cav32 inh	M1 ag
O=C(NCc1ccco1)C1CCN(S(=O)(=O)c2cccc3cccnc23)CC1	0.073	1	-17*	0.1	-1.8
CCOC(=O)Cn1c(=O)sc2ccccc21	0.022	1.1	89	-0.033	-0.0015
N#Cc1c(-c2ccco2)cc(-c2ccccn2)nc1N	/	1.3	-1.2*	/	/
Cn1c(CSc2ncccn2)nnc1SCC(=O)N1CCCc2ccccc21	-0.72	1.2	128	/	0.021
O=S(=O)(c1ccc(N2CCC(c3ccc(Cl)cc3)=N2)cc1)N(CCO)CCO	/	2.2*	/	/	/
CN(Cc1ccccc1)c1nc2c(c(=O)n(C)c(=O)n2C)n1CCCc1ccccc1	/	2.1*	72	-6.3*	/
CCC(c1nnnn1Cc1ccco1)N1CCN(c2cc(Cl)ccc2C)CC1 (stereo not given)	0.081	1.6	114	-5.8*	0.07
Cc1ccc(NC(=O)N2CCN(Cc3ccc4c(c3)OCO4)CC2)cc1	/	2*	/	0.51	/
Nc1nc(C(=O)N2CCOCC2)nn1S(=O)(=O)c1ccc(Cl)cc1	0.13	0.9	96	0.18	0.83
CC(C)(C)OC(=O)NCCc1nnc(S(=O)(=O)Cc2ccc(Cl)cc2Cl)o1	0.039	1	-16*	0.38	-0.95
Cc1ccc(NC(=O)c2cc(S(=O)(=O)N3CCCCC3)cs2)cc1	/	0.8	/	-4.8*	/
Cc1cc2c(cc(C(=O)OCC(=O)NCc3cccs3)n2C(C)C)o1	0.059	0.9	56	-3.5	0.88
CCOc1ccccc1CN1C(=O)c2ccccc2C1C(=O)NC(C)CC (stereo not given)	/	0.9	/	0.059	/
Cn1c(SCC(=O)N2CCN(S(=O)(=O)c3ccccc3)CC2)nc2ccccc21	/	1.1	/	0.66	/
Cc1ccc(C(=O)Nc2ccccc2C(=O)N2CC3(C)CC2CC(C)(C)C3)cc1 (stereo not given)	/	1.4	/	-5.9*	/
CCOc1ccc2nc(N/C(N)=N/C(=S)Nc3cccc(C)c3)nc(C)c2c1	/	1.4	/	-5.5*	/
C=C(C)COc1ccc(-c2[nH]ncc2Oc2ccccc2OCC)c(O)c1	-0.41	1.8	-17*	-0.46	1.2
O=C(Nc1nc2ccc(Cl)cc2s1)c1ccc(Br)o1	0.26	0.8	54	-3.6*	-0.3
CCOC(=O)c1cncc(NC(=O)c2ccccc2)c1	0.018	1.2	96	0.46	-1
O=C(Nc1ccn(Cc2ccccc2F)n1)c1ccc(COc2cc(Cl)ccc2Cl)o1	/	0.9	/	-4.9*	/
COc1ccc(CCNC(=O)CSc2nc(N)c(C#N)c(-c3cccs3)c2C#N)cc1OC	0.62	0.9	1.8*	0.02	0.16
O=[N+]([O-])c1ccc(N=Nc2ccc(O)cc2O)cc1	/	0.7	/	-8.8*	/
Cc1ccc2oc(=O)n(CCOc3ccccc3Cl)c2c1	0.22	0.7	110	-0.051	-0.13
CCN1/C(=C/C(=O)c2ccco2)Sc2ccccc21	-0.85	1	-0.5*	-0.37	2.2
Cn1c(COc2ccccc2)nnc1SCCC(=O)Nc1ccccc1	0.062	0.9	112	0.37	1.1
SMILES	M1 antagonist	PLAP act	HER2 expr 66K	Cav32 inh	M1 ag
CCOC(=O)C1=C(CNCc2ccc(C)cc2)NC(=O)NC1c1ccc(OC)cc1 (stereo not given)	0.67	1.3	108	-4.7*	0.063
CCc1ccc(-n2c(=O)c3c(C)c(C(=O)N(C)C)sc3n(CC(=O)NCc3ccco3)c2=O)cc1	/	1	/	0.0072	/
CCc1cc(C)cc(OCCNC(=O)c2ncn[nH]2)c1	-0.15	2*	113	0.37	0.021
CCCCNC(=O)C(C#N)c1nc2ccccc2nc1N1CCN(c2ccccc2F)CC1 (stereo not given)	-0.18	/	163	-7.5*	36*
Cc1cccc(C)c1OCc1nnc(SCC(=O)NCCc2ccccc2)o1	-0.33	/	89	-5.7*	-0.027
COc1ccc(C2=NO[C@@H]3C(=O)N(c4ccc(C)cc4C)C(=O)[C@H]23)cc1OC	0.052	0.7	83	0.047	-0.088
Cc1cc(N2CCCC2)ccc1/C=N/n1cnnc1	0.12	0.9	87	0.54	0.25
Cc1ccc(NC(=S)NNC(=O)c2ccccc2OC(F)F)cc1	/	1.8	/	/	/
CCC1(CC)NC(=O)N(CC(=O)Nc2sc3c(c2C(N)=O)CCC3)C1=O	-0.62	1.5	84	0.54	-1.4
COc1cccc(C(=O)Nc2cc(C(F)(F)F)ccc2Cl)c1	/	0.9	/	-1.5	/
Cc1cc(-c2nnc3n2N=C(c2ccc(-c4ccccc4)cc2)CS3)n[nH]1	-0.63	1.1	-21*	0.55	-1
COc1ccc(C(=O)NC(=S)NCCO)cc1Br	/	1.1	/	0.73	/
CCc1ccccc1N(C)C(=O)CCc1nc(-c2ccc(C)cc2)no1	-0.35	1.8	93	-5.5*	0.96
CC(C)Cn1c(=O)c(C(=O)Nc2ccncc2)c(O)c2ccccc21	0.16	/	-13*	/	0.51
O=S(=O)(C/C(=C/CO)S(=O)(=O)c1ccccc1)c1ccccc1	1	1.1	-21*	/	0.088
N#CCCn1c(=S)[nH]c2ccccc21	/	2.6*	/	-0.31	/
Cc1sc(NC(=O)C2CC=CCC2C(=O)O)c(C(=O)OC(C)C)c1C (stereo not given)	/	1.2	/	-0.44	/
O=C(Cc1cccs1)NCc1ccc2c(c1)OCO2	0.027	0.7	169	0.024	-0.16
COc1nc(NCCc2ccc(OC)c(OC)c2)nc(OC)n1	-0.57	1.1	113	/	0
COc1cc(C(=O)NS(=O)(=O)c2ccccc2C)ccc1Cc1cn(C)c2ccc(NC(=O)OC3CCCC3)cc12	/	/	/	-5.9*	/
CN(Cc1cccs1)S(=O)(=O)c1cccs1	0.9	1.2	132	0.41	-0.6
CCOC(=O)CN1C(=O)C(Sc2n[nH]c(-c3ccccc3)n2)CCc2ccccc21 (stereo not given)	/	2*	/	-2.3	/
O=C(NCC1CCCO1)C(c1ccc(F)cc1)N(Cc1ccc(F)cc1)C(=O)Cn1nnc(-c2cccs2)n1 (stereo not given)	/	/	/	-1.6	/
Cc1ccccc1CSCCNC(=O)CSCc1ccc([N+](=O)[O-])cc1	/	0.9	/	/	/
S=c1[nH]nc(C2CCCCC2)n1/N=C/c1ccc(Br)s1	/	1.2	/	0.87	/
C#Cc1ccc([C@@H]2C=C(C(=O)OCC=C)O[C@H](OCCCCO)C2)cc1	/	/	/	-0.59	/
